# Compound activity from PubChem BioAssay.
# MITF inh: inhibitors of human MITF; AID 1259374; O75030; hit rate 0.91% among 650,000; AlphaScreen MITF homodimerization, bead proximity signal; inhibition, % at 2.6 µM; in the data active = inhibition above about 50%;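 note: 0% = vehicle wells with protein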
# FBW7 act: human FBW7 E3 ligase activation, primary screen; normalized activity (activation), % at 26.1 µM; hit rate 0.13% among 650,000; AlphaScreen FBW7–phospho-cyclin E peptide binding, activator screen; in the data active = normalized activity above about 1.9%;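 note: purified mutant Fbw7 with reduced substrate affinity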
# Target sequence (Q969H0 whole entry, looked up): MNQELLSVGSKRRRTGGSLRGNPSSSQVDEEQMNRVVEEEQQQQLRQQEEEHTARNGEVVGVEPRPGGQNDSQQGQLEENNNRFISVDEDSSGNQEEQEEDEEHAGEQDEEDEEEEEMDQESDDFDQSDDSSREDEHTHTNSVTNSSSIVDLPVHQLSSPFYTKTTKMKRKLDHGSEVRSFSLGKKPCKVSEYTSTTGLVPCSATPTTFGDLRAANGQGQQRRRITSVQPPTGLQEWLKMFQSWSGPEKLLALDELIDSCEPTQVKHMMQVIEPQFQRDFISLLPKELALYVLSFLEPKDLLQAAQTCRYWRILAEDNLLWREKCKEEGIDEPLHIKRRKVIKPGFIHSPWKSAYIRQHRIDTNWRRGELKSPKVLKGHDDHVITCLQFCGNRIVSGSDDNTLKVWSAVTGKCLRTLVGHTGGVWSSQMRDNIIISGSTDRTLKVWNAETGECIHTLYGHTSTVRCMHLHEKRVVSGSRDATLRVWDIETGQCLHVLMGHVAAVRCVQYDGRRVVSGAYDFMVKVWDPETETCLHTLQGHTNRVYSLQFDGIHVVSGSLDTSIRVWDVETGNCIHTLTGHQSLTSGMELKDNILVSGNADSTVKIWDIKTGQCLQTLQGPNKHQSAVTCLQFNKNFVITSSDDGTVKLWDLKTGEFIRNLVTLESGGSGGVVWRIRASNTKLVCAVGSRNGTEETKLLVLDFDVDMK
# GPR151 activ: activators of human GPR151; activation, % at 11.2 µM; PathHunter beta-arrestin GPR151 cells, luminescence; hit rate 1% among 650,000; Q8TDV0; in the data active = activation above about 4.9%;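 note: 0% = median of compound wells and 100% = cells with positive control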
# TEAD-YAP block: TEAD-YAP interaction inhibition; HEK-TIYL cells, TEAD-Gal4/YAP UAS-luciferase luminescence; inhibition, % at 9.12 µM; hit rate 1.4% among 640,000; in the data active = inhibition above about 32%;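 note: 0% = median of test compound wells and 100% = reference inhibitor wells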
# MITF inh conf: confirmation of human MITF inhibitors; inhibition, % at 2.6 µM; hit rate 16% among 4,700; AlphaScreen MITF homodimerization, biotin/His-MITF beads; shares compounds with MITF inh;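 active = inhibition above a cutoff derived from the DMSO control wells, cut at about 28% in these data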;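 note: 0% = MITF dimer wells with DMSO only; inhibitors lower the bead chemiluminescence by keeping MITF from dimerizing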
# AS interf DR: counter-screen: compounds optically interfering with AlphaScreen | IC50, µM | hit rate 6% among 480 | AlphaScreen optical interference counterscreen, cell-free | shares compounds with MITF inh; call rule not given here
# AS interf ctr: optically interferes with AlphaScreen signal; shares compounds with MITF inh; LysRS AlphaScreen counterscreen, signal interference, triplicate; inhibition, % at 2.6 µM; hit rate 7.6% among 4,700;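 active = inhibition above a cutoff derived from the DMSO control wells, cut at about 30% in these data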
# * hit, by the source's call; . = no result shown. Most compounds without a hit are left out; they make up all but 3.4% or so of the library.
SMILES,MITF inh,FBW7 act,GPR151 activ,TEAD-YAP block,MITF inh conf,AS interf ctr,others
Cc1noc(C)c1CCC(=O)NCCOc1cccc2cccnc12,4,0,0,4,.,.,
O=[N+]([O-])c1ccc(S(=O)(=O)N2CCN(CCCc3ccccc3)CC2)cc1,56*,0,1,2,14,15,
CC1(C)N=C(c2ccccc2)C(=S)N1,-12,0,0,-11,.,.,
O=C(Cc1ccccc1)Nc1ccc(Br)cc1,0,0,0,-10,.,.,
CCCS(=O)(=O)N1CCN(Cc2ccc3c(c2)OCO3)CC1,53*,0,-1,-6,10,18,
CCCC(=O)Nc1nnc(S(=O)(=O)N(CC)CC)s1,2,0,1,2,.,.,
O=C1c2cccc3c(Br)ccc(c23)C(=O)N1O,-1,0,-1,11,.,.,
O=C(NCCc1ccccc1)c1ccc2nc3sc4c(c3c(=O)n2c1)CCCC4,9,0,0,4,.,.,
COc1ccc2cc(S(=O)(=O)NCc3ccccc3)ccc2c1,7,0,0,0,.,.,
CC(C)(C)c1ccc(S(=O)(=O)N2CCc3nc4ccccc4c(C(=O)O)c3C2)cc1,51*,0,0,-5,-7,-2,
c1cncc(CNc2nc(Nc3ccc(N4CCOCC4)cc3)c3ncn(C4CCCCC4)c3n2)c1,51*,0,-1,-13,84*,-13,
Cc1ccc(C(=O)NNC(=O)C2CCN(C(=O)Cc3cccc(F)c3)CC2)cc1,-5,0,0,-3,.,.,
C=CCc1cc(Cl)ccc1OCCNCCN1CCOCC1,76*,0,0,5,-9,0,
CC(C)(C)c1csc(CN2CCN(CC(=O)Nc3ccc4c(c3)OCO4)CC2)n1,79*,-1,-1,9,2,3,
COc1ccccc1CCc1nnc(CCC(=O)NCc2ccc(Cl)cc2)o1,-1,0,0,0,.,.,
CCN(CC(=O)Nc1ccc2c(c1)OCCO2)CC(=O)Nc1cccc2nsnc12,4,0,-2,9,.,.,
O=C(CNC1CCCCCC1)Nc1ccc(CN2CCCCC2)cc1,67*,0,0,5,8,15,
O=C(Nc1ccccc1Cl)c1ccc(F)c(S(=O)(=O)N2CCCCCC2)c1,-15,0,-2,-10,.,.,
CCC1(c2ccccc2)NC(=S)N(c2cccc(C)c2C)N1 (centres undefined),16,0,-1,-1,.,.,
C=CCNCCOc1ccc(C)cc1[N+](=O)[O-],52*,0,3,-3,-23,-3,
COc1cccc(CN2CCN(C(=O)C3CC3)[C@@H](C)C2)c1,62*,0,-1,-8,18,21,
O=C1C(=O)N(c2nccs2)C(c2cccc(Cl)c2)/C1=C(\O)c1ccc(Cl)cc1 (centres undefined),8,0,0,8,.,.,
Cc1ccc(SCCNC(=O)C(C)N(c2ccc(C)cc2)S(C)(=O)=O)cc1 (centres undefined),-6,0,-1,-12,.,.,
CCCc1ccc(-c2ccc(C(=O)OCC(C)CC)cc2)nc1 (centres undefined),7,0,0,-7,.,.,
COc1cc(CN2CCN(Cc3ccc4ccccc4c3)CC2)cc(OC)c1OC,60*,0,2,0,14,23,
SMILES,MITF inh,FBW7 act,GPR151 activ,TEAD-YAP block,MITF inh conf,AS interf ctr,others
Cc1cc(C)cc(NC(=O)Nc2nnc(N3CCCCC3)s2)c1,-1,0,3,0,.,.,
COCCNCC(=O)Nc1nc(C)cs1,70*,0,1,-2,15,19,
CC1CCCC(NC(=O)C2N(CCc3ccc(Cl)cc3)C(=O)C3C(C(=O)Nc4cccc(Cl)c4)C4C=CC32O4)C1C (centres undefined),-4,0,-1,-11,.,.,
Cc1ccc(S(=O)(=O)N2CCCC2CNC(=O)C(=O)NCCO)cc1 (centres undefined),4,0,2,5,.,.,
CC(NC(=O)CCSCc1ccccc1F)c1ccccc1 (centres undefined),59*,0,-2,-27,2,-3,
CC(=O)c1ccc(OCCCC(=O)NNC(=O)c2ccccc2)cc1,-8,0,-1,-36,.,.,
O=C(NCN1CCc2ccccc2C1)c1cnccn1,-2,0,1,-5,.,.,
CCOC(=O)c1c(NC(=O)N2CCC(CN3CCOCC3)CC2)sc2c1CCCC2,3,0,3,5,.,.,
COc1ccc(CN2CCN(Cc3ccccc3C)CC2)c(OC)c1,83*,0,0,10,10,4,
O=C(COC(=O)c1cc(=O)c2ccccc2o1)NCc1ccc(Cl)cc1,52*,0,-1,11,-9,-5,
C=CCc1cccc(C)c1OCCN1CCOCC1,86*,0,0,-2,8,6,
COc1ccc(CN2CCN(Cc3ccc(OC)c(OC)c3)CC2)c(OC)c1,66*,0,1,1,10,6,
CC(=O)Nc1ccc(NC(=O)CSc2ccc(-c3ccccn3)nn2)cc1,83*,0,-3,5,83*,100*,
COc1ccc(C2CC(=O)Nc3cc4c(cc32)OCO4)cc1O (centres undefined),17,0,0,2,.,.,
O=C(c1ccc(F)cc1)N1CCN(Cc2cccc(F)c2)CC1,58*,0,1,4,4,4,
c1ccc(C2CCC(N3CCN(C4CCCCCC4)CC3)CC2)cc1 (centres undefined),63*,0,-1,-3,2,15,
Cc1cc2cc3c(cc2n2c(=O)n(CCN(C)C)nc12)OCO3,0,0,0,-4,.,.,
CCN(CC)S(=O)(=O)c1ccc(Cl)c(C(=O)Oc2cccc(NC(=O)c3ccccc3Cl)c2)c1,-4,0,-1,12,.,.,
c1nc2nc(N3CCN(Cc4ccc5c(c4)OCO5)CC3)nc(NC3CC3)c2[nH]1,10,0,-1,12,.,.,
C=CCNCCCCOc1ccc(C)cc1[N+](=O)[O-],75*,0,1,-2,-4,0,
CCOc1cc2[nH]c(=S)n(CCCN3CCN(C)CC3)c(=O)c2cc1OCC,8,0,1,3,.,.,
CC(=O)C(Cc1ccccc1)NC(=O)CN1CCN(C/C=C/c2ccccc2)CC1 (centres undefined),62*,0,-1,4,14,14,
Cc1cccc(CN2CCN(Cc3ccccn3)CC2)c1,72*,0,-1,3,6,20,
Cc1ccc(-c2nc3cnccn3c2Nc2ccccc2C)o1,-3,0,1,-9,.,.,
COc1ccc(CCn2c(C)cc(C(=O)CSc3nnc(C)s3)c2C)cc1,-2,0,0,4,.,.,
CCOc1ccc(-c2nc(-c3ccc([N+](=O)[O-])cc3)no2)cc1OCC,-9,0,-1,-8,.,.,
C/C(=N\NS(=O)(=O)c1ccccc1)c1cccc(Br)c1,2,0,1,1,.,.,
CCC(CC)=NNC(=O)c1ccc(C)cc1C,0,1,0,-16,.,.,
O=S(=O)(Nc1ccc(O)c(Br)c1)c1ccc(F)cc1,-2,0,0,4,.,.,
Cc1ccc(-c2cc(C(F)(F)F)n3ncc(C(=O)NC(C)(C)C)c3n2)cc1,-2,0,-1,-8,.,.,
